We go through 36 compounds from PubChem BioAssay (NCATS).

Inconclusive results are not listed. Activity calls are given as the source filed them. The call rests on the fitted dose curve; in most records, active means well fitted inhibition curve with a large enough effect; inconclusive means small, poorly fitted or top-dose-only effect; inactive means flat fitted curve, though single readings scatter.
Further: nearly all actives have a fitted effect of over 60% in size.
Potency means the concentration at half of the fitted maximal effect.

One assay concerns TAB165. The assay is described as follows: qHTS profiling for inhibitors of Plasmodium falciparum proliferation (AID 504749). Particulars: P. falciparum in erythrocytes, SYBR Green DNA, 72 h; series mostly up to 28.7 µM. The procedure, abridged:
(§1)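 P. falciparum-infected erythrocytes (0.3% parasitemia, 2.5% hematocrit) incubated with compound 72 h at 37 C, 5% CO2. Parasite DNA detected by SYBR Green after lysis, overnight at room temperature; normalised to 0.29 uM artemisinin and DMSO.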
(Quantitative high-throughput screening tests each substance at several concentrations.)
On to `CC(=O)c1ccc2c(c1)N(CCCN1CCC(CCO)CC1)c1ccccc1S2`, for which the Potency result is “inactive”.

Turning to `COc1cc2c(cc1OC)C(C(C(=O)N(CCc1ccc(OC)c(OC)c1OC)CCc1ccc(OC)c(OC)c1OC)c1ccccc1)=NCC2` (centres undefined), the Potency is 1.26 µM (active).

In the case of `C[C@H]1C[C@H]2[C@@H]3CCC4=CC(=O)C=C[C@]4(C)[C@@]3(Cl)[C@@H](O)C[C@]2(C)[C@@]1(O)C(=O)CO`, the Potency result is “inactive”.

On to `CCCCOc1ccc(OCCCN2CCOCC2)cc1`, for which the Potency result is “inactive”.

Take `CC(=O)N/N=C/c1ccc([N+](=O)[O-])o1`: the Potency was 12.6 µM (active).

Consider `CC(=O)Oc1ccc(C(c2ccc(OC(C)=O)cc2)c2ccccn2)cc1`, for which the Potency result was “inactive”.

For the compound `OC(CCN1CCCCC1)(c1ccccc1)c1ccccc1`, the Potency is 14.1 µM (active).

In the case of `CN1CCC(=C2c3ccccc3Sc3ccccc32)CC1`, the Potency is 7.94 µM (active).

Consider `c1ccc(OCc2ccc(CCCN3CCOCC3)cc2)cc1`, for which the Potency entry was “inactive”.

For `COC1=CC(=O)C[C@@H](C)[C@]12Oc1c(Cl)c(OC)cc(OC)c1C2=O`, the Potency entry was “inactive”.

With `COc1cccc2c1C(=O)c1c(O)c3c(c(O)c1C2=O)C[C@@](O)(C(C)=O)C[C@@H]3O[C@H]1C[C@H](N)[C@H](O)[C@H](C)O1`, the Potency is 2.24 µM (active).

As for `CCCCCCCCCCCCCCCC[N+](C)(C)CC`, the Potency was 4.47 µM (active).

As for `CCCCCCC[N+](CC)(CC)CCCCc1ccc(Cl)cc1`, the Potency was 2 µM (active).

For `CN(C)C(=S)SC(=S)N(C)C`, the Potency is 11.2 µM (active).

On to `C=C(CC)C(=O)c1ccc(OCC(=O)O)c(Cl)c1Cl`, for which the Potency was 12.6 µM (active).

For the compound `Oc1ccc(Cl)c2cccnc12`, the Potency entry is “inactive”.

Turning to `CCCCCC=CCC=CCCCCCCCC(=O)OCC`, the Potency result is “inactive”.

Consider `COc1ccc(CN2CCN(C(c3ccc(F)cc3)c3ccc(F)cc3)CC2)c(OC)c1OC`, for which the Potency was 7.08 µM (active).

With `CN(C)CC/C=C1\c2ccccc2Sc2ccc(Cl)cc21`, the Potency is 7.94 µM (active).

The subject of a further assay is W2. Described as above. Particulars: P. falciparum in erythrocytes, SYBR Green DNA, 72 h; series mostly up to 28.7 µM. The method in brief:
as §1
For the compound `CC(=O)c1ccc2c(c1)N(CCCN1CCC(CCO)CC1)c1ccccc1S2`, the Potency was 1.02 µM (active).

For the compound `COc1cc2c(cc1OC)C(C(C(=O)N(CCc1ccc(OC)c(OC)c1OC)CCc1ccc(OC)c(OC)c1OC)c1ccccc1)=NCC2` (centres undefined), the Potency is 1.07 µM (active).

As for `C[C@H]1C[C@H]2[C@@H]3CCC4=CC(=O)C=C[C@]4(C)[C@@]3(Cl)[C@@H](O)C[C@]2(C)[C@@]1(O)C(=O)CO`, the Potency result was “inactive”.

Regarding `CCCCOc1ccc(OCCCN2CCOCC2)cc1`, the Potency result was “inactive”.

Take `CN(C)CCCOc1nn(Cc2ccccc2)c2ccccc12`: the Potency was 2.28 µM (active).

Turning to `CC(=O)Oc1ccc(C(c2ccc(OC(C)=O)cc2)c2ccccn2)cc1`, the Potency result is “inactive”.

With `OC(CCN1CCCCC1)(c1ccccc1)c1ccccc1`, the Potency was 4.26 µM (active).

Take `CN1CCC(=C2c3ccccc3Sc3ccccc32)CC1`: the Potency is 2.13 µM (active).

In the case of `COC1=CC(=O)C[C@@H](C)[C@]12Oc1c(Cl)c(OC)cc(OC)c1C2=O`, the Potency result is “inactive”.

As for `COc1cccc2c1C(=O)c1c(O)c3c(c(O)c1C2=O)C[C@@](O)(C(C)=O)C[C@@H]3O[C@H]1C[C@H](N)[C@H](O)[C@H](C)O1`, the Potency is 1.35 µM (active).

On to `CCCCCCCCCCCCCCCC[N+](C)(C)CC`, for which the Potency is 3.79 µM (active).

Turning to `O=C1[C@H]2CCCC[C@H]2C(=O)N1CCCCN1CCN(c2nsc3ccccc23)CC1`, the Potency was 15.1 µM (active).

Turning to `CCCCCCC[N+](CC)(CC)CCCCc1ccc(Cl)cc1`, the Potency is 1.61 µM (active).

As for `CN(C)C(=S)SC(=S)N(C)C`, the Potency was 9.53 µM (active).

Take `c1ccc(CNCCNCc2ccccc2)cc1`: the Potency is 4.26 µM (active).

For `CCCCCC=CCC=CCCCCCCCC(=O)OCC`, the Potency entry is “inactive”.

As to `COc1ccc(CN2CCN(C(c3ccc(F)cc3)c3ccc(F)cc3)CC2)c(OC)c1OC`, the Potency was 3.38 µM (active).

In the case of `CN(C)CC/C=C1\c2ccccc2Sc2ccc(Cl)cc21`, the Potency is 2.69 µM (active).

With `CCN(CCCc1ccccc1)CCCc1ccccc1`, the Potency is 1.28 µM (active).

Another assay has as its system CRL-7250. Put plainly: Cytotoxic Profiling of Annotated Libraries Using Quantitative High-Throughput Screening (AID 1296008). On max response: on the % scale 0 is the no-effect control and ±100 the full control effect. Particulars: Five cell lines viability, CellTiter-Glo ATP luminescence, 48-72 h; max response: active compounds read low. The procedure, abridged: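 Cells exposed to compounds for 48 or 72 hr at 37 degrees Celsius. Viability read as ATP-coupled luminescence with CellTiter-Glo after 10 min at room temperature.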
(In ATP-based viability assays light output follows the ATP content of the culture.)
Turning to `C[n+]1c2cc(N)ccc2cc2ccc(N)cc21` (tested in a mixture with another compound), the Potency was 6.68 µM (active).

Turning to `CC(=O)c1ccc2c(c1)N(CCCN1CCC(CCO)CC1)c1ccccc1S2`, the max response was -7.11% (inactive).

Regarding `COc1cc2c(cc1OC)C(C(C(=O)N(CCc1ccc(OC)c(OC)c1OC)CCc1ccc(OC)c(OC)c1OC)c1ccccc1)=NCC2` (centres undefined), the max response is -6.63% (inactive).

As to `C[C@H]1C[C@H]2[C@@H]3CCC4=CC(=O)C=C[C@]4(C)[C@@]3(Cl)[C@@H](O)C[C@]2(C)[C@@]1(O)C(=O)CO`, the compound was classed as inactive.

Take `CCCCOc1ccc(OCCCN2CCOCC2)cc1`: the max response is 2.95% (inactive).

On to `CC(=O)[C@H]1CC[C@H]2[C@@H]3C[C@H](C)C4=CC(=O)CC[C@]4(C)[C@H]3[C@@H](O)C[C@]12C`, for which the outcome was inactive.

Consider `O=C(OCC(O)CO)c1ccccc1Nc1ccnc2cc(Cl)ccc12` (centres undefined), for which the outcome was inactive.

Regarding `CC(=O)N/N=C/c1ccc([N+](=O)[O-])o1`, the max response was -0.507% (inactive).

On to `COc1cc2c(cc1OC)[C@@H]1CC(=O)[C@@H](CC(C)C)CN1CC2`, for which the max response was -4.44% (inactive).

For the compound `C=C1C[C@H]2[C@@H]3C=C(C)C4=CC(=O)CC[C@]4(C)[C@H]3CC[C@]2(C)[C@@]1(OC(C)=O)C(C)=O`, the max response is 1.09% (inactive).

Take `CN(C)CCCOc1nn(Cc2ccccc2)c2ccccc12`: the max response was 1.45% (inactive).

For `CC(=O)Oc1ccc(C(c2ccc(OC(C)=O)cc2)c2ccccn2)cc1`, the max response is -7.93% (inactive).

As for `C=C1C(=C/C=C2\CCC[C@]3(C)[C@@H]([C@H](C)/C=C/[C@@H](O)C4CC4)CC[C@@H]23)C[C@@H](O)C[C@@H]1O`, the call was inactive.

As to `CN(C/C=C/c1ccccc1)Cc1cccc2ccccc12`, the Potency was 26.6 µM (active).

With `OC(CCN1CCCCC1)(c1ccccc1)c1ccccc1`, the call was inactive.

For the compound `Cc1ccccc1C(=O)Nc1ccc(C(=O)N2CCCC(N(C)C)c3ccccc32)cc1` (centres undefined), the Potency was 23.7 µM (active).

Take `CN1CCC(=C2c3ccccc3Sc3ccccc32)CC1`: the max response was -1.99% (inactive).

Consider `CC1(C)O[C@@H]2C[C@H]3[C@@H]4CCC5=CC(=O)CC[C@]5(C)[C@@]4(F)[C@@H](O)C[C@]3(C)[C@]2(C(=O)CCl)O1`, for which the max response was 2.38% (inactive).

As for `c1ccc(OCc2ccc(CCCN3CCOCC3)cc2)cc1`, the max response is -18% (inactive).

With `COC1=CC(=O)C[C@@H](C)[C@]12Oc1c(Cl)c(OC)cc(OC)c1C2=O`, the compound was classed as inactive.

As for `COc1cccc2c1C(=O)c1c(O)c3c(c(O)c1C2=O)C[C@@](O)(C(C)=O)C[C@@H]3O[C@H]1C[C@H](N)[C@H](O)[C@H](C)O1`, the Potency is 0.075 µM (active).

As to `CCCCCCCCCCCCCCCC[N+](C)(C)CC`, the Potency was 6.68 µM (active).

For `O=C1[C@H]2CCCC[C@H]2C(=O)N1CCCCN1CCN(c2nsc3ccccc23)CC1`, the result was inactive.

On to `CCCCCCC[N+](CC)(CC)CCCCc1ccc(Cl)cc1`, for which the Potency is 7.5 µM (active).

Take `CN(C)C(=S)SC(=S)N(C)C`: the Potency was 8.41 µM (active).

On to `CC1(C)O[C@@H]2C[C@H]3[C@@H]4C[C@H](F)C5=CC(=O)C=C[C@]5(C)[C@H]4[C@@H](O)C[C@]3(C)[C@]2(C(=O)CO)O1`, for which the max response is -27.4% (inactive).

Regarding `CCOC(=O)[C@H](CCc1ccccc1)N[C@@H](C)C(=O)N1Cc2ccccc2C[C@H]1C(=O)O`, the max response was -9.56% (inactive).

For the compound `C=C(CC)C(=O)c1ccc(OCC(=O)O)c(Cl)c1Cl`, the max response was -16.5% (inactive).

Turning to `Oc1ccc(Cl)c2cccnc12`, the compound was classed as inactive.

On to `C/C=C(/C(=C/C)c1ccc(O)cc1)c1ccc(O)cc1`, for which the max response is 1.03% (inactive).

In the case of `C[C@@H]1C[C@H]2[C@@H]3CCC4=CC(=O)C=C[C@]4(C)[C@@]3(F)[C@@H](O)C[C@]2(C)[C@H]1C(=O)CO`, the max response was -8.13% (inactive).

In the case of `c1ccc(CNCCNCc2ccccc2)cc1`, the max response is -8.49% (inactive).

For `CCCCCC=CCC=CCCCCCCCC(=O)OCC`, the max response was -11.8% (inactive).

As to `COc1ccc(CN2CCN(C(c3ccc(F)cc3)c3ccc(F)cc3)CC2)c(OC)c1OC`, the outcome was inactive.

In the case of `CN(C)CC/C=C1\c2ccccc2Sc2ccc(Cl)cc21`, the max response was -3.17% (inactive).

On to `CCN(CCCc1ccccc1)CCCc1ccccc1`, for which the compound was called inactive.
